PubChem BioAssay (NCATS)
Several values for one entry are separate records, joined by “and”; a condition that tells them apart may be missing. Identical values can stand only once. Records with an inconclusive call do not appear. Where a call stands in place of a potency, no number is given. Activity calls are given as the source filed them. Calls come from the whole dose curve; as a rule, active = well fitted cell-killing curve with a large enough effect; inconclusive = small, poorly fitted or top-dose-only effect, or effect the other way; inactive = no such curve, though single readings can be large or run the other way.

How the values were obtained:
[1] = Viability qHTS for spleen associated tyrosine kinase inhibitor (SYKi) naive MV4-11 cells (AID 1963823); note: nearly all actives have a fitted effect of over 40% in size
How it was run: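 Compounds were dispensed acoustically onto plates, MV4-11 cells (SYKi-naive) added at 500 per well, and plates incubated 72 hr at 37 C. CellTiter-Glo was added and luminescence measured after 10 min.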

[2] = Viability qHTS for spleen associated tyrosine kinase inhibitor (SYKi) drug resistant MV4-11 cells (AID 1963824); note: nearly all actives have a fitted effect of over 35% in size
How it was run: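 SYK-inhibitor-resistant MV4-11 AML cells were seeded at 500 per well onto compound and cultured 72 hours (37 °C, 5% CO2). CellTiter-Glo was then added, and after 10 min at room temperature, luminescence gave viability.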
Potency is the fitted concentration of half-maximal effect.

| Compound | Potency [1] | Potency [2] | viability (% of control) [1] | viability, % of control [2] |
| --- | --- | --- | --- | --- |
| O=C(NN1CCCCC1)c1nn(-c2ccc(Cl)cc2Cl)c(-c2ccc(C#Cc3ccc(C(F)(F)F)cc3)s2)c1CNS(=O)(=O)N1CCCC1 | inactive | inactive |  |  |
| COC(=O)C1=CO[C@@H](O[C@@H]2O[C@H](CO)[C@@H](O)[C@H](O)[C@H]2O)[C@@H]2[C@@](C)(O)[C@@H](OC(=O)/C=C/c3ccc(O)cc3)C[C@]12O | inactive | inactive |  |  |
| CC(=O)NC1CC(=O)C23C(=O)NC(Cc4c[nH]c5ccccc45)C2C(C)=C(C)C(O)C3/C=C/CC(C)/C=C(/C)C(O)C1O (centres undefined) | inactive | inactive |  |  |
| CCCc1cc(C)[nH]c(=O)c1CNC(=O)c1cc(-c2ccc(N3CCN(C(C)C)CC3)nc2)cc2c1cnn2C(C)C | 13 µM (active) and 5.9 µM (active) | 8.2 µM (active) and 8.33 µM (active) |  |  |
| O=C(/C=C/c1ccccc1)O[C@@H]1[C@@H](CO)O[C@@](CO)(O[C@H]2O[C@H](CO)[C@@H](O)[C@H](O)[C@H]2O)[C@H]1O | inactive | inactive |  |  |
| C/C=C/C(O)C1OC(=O)CC1Nc1ccc(C(=O)O)cc1 (centres undefined) | inactive | inactive |  |  |
| C=C1C(=O)O[C@H]2[C@H]1[C@@H](OC(=O)/C(C)=C\C)C[C@]1(C)O[C@@H]1[C@H]1O[C@H]1C(=C)[C@H]2O | 8.05 µM (active) | 3.6 µM (active) |  |  |
| C/C=C(\C)C(=O)O[C@H]1C=CC(=O)O[C@H]1/C=C/[C@H](O)[C@@H](C)O | 9.2 µM (active) | 7.31 µM (active) |  |  |
| C[C@@H]1O[C@@H](O[C@@H]2[C@@H](O)[C@H](O[C@H]3[C@H](O[C@H]4CC[C@@]5(C)C(CC[C@]6(C)C5CC=C5[C@@H]7CC(C)(C)CC[C@]7(C(=O)O[C@@H]7O[C@H](CO)[C@@H](O)[C@H](O)[C@H]7O)CC[C@]56C)C4(C)C)O[C@H](C(=O)O)[C@@H](O)[C@@H]3O)OC[C@H]2O)[C@H](O)[C@H](O)[C@H]1O (some centres undefined) |  |  | 62.1% [at 9.25 µM] (inactive) | 87.3% [at 9.25 µM] (inactive) |
| C/C1=C\CC[C@H](C)CCO[C@@H]2O[C@H](CO[C@@H]3OC[C@](O)(COC1=O)[C@H]3O)[C@@H](O)[C@H](O)[C@H]2O | inactive | inactive |  |  |
| Nc1nc(Nc2ccc3c(c2)CCC(N2CCCC2)CC3)nn1-c1cc2c(nn1)-c1ccccc1CCC2 (centres undefined) | 0.231 µM (active) | 0.366 µM (active) |  |  |
| C=C[C@@]12COC(=O)C(=C)C1[C@@H](O)[C@H](C(=C)C(=O)OC)[C@@H](OC(=O)C(=C)CO)C2 (some centres undefined) | 1.78 µM (active) | 1.59 µM (active) |  |  |
| C=C(C)C(=O)O[C@H]1[C@H]2C(=C)C(=O)O[C@@H]2C[C@@H](C)[C@@H]2O[C@@H]2C(=O)[C@](C)(O)[C@@H]1OC(=O)C(=C)C | 1 µM (active) | 1 µM (active) |  |  |
| C=C1CC2OC(=O)C(=C)C2C(O)/C=C(\C)CCC1O (centres undefined) | 18.4 µM (active) | 13 µM (active) |  |  |
| C=CC(C)(O)CC/C=C(\C)C(=O)O[C@@H]1[C@@H](O)[C@H](OC(C)(C=C)CC/C=C(\C)C(=O)O)O[C@H](CO)[C@H]1OC(=O)/C(C)=C/CCC(C)(O)C=C (some centres undefined) | inactive | inactive |  |  |
| NC(=O)c1ccccc1Nc1ccnc(Nc2cccc(O)c2)n1 | 0.372 µM (active) | 0.326 µM (active) |  |  |
| C[C@@H]1[C@H]2[C@H](O[C@@H]3O[C@H](CO)[C@@H](O)[C@H](O)[C@H]3O)OC=C(C(=O)O)[C@H]2C[C@@H]1O | inactive | inactive |  |  |
| Cc1onc(C(=O)N2CCN(C(c3ccc(Cl)cc3)c3ccc(Cl)cc3)CC2)c1[N+](=O)[O-] | 4.11 µM (active) | 4.61 µM (active) |  |  |
| COc1ccc(/C=C/C(=O)O[C@@H]2[C@@H](O)[C@H](C)O[C@@H](O[C@H]3[C@@H]4C=CO[C@@H](O[C@H]5O[C@@H](CO)[C@H](O)[C@@H](O)[C@@H]5O)[C@@H]4[C@@]4(CO)O[C@@H]34)[C@@H]2OC(C)=O)cc1 | inactive | inactive |  |  |
| CC[C@@H]([C@H](C)O)n1ncn(-c2ccc(N3CCN(c4ccc(OC[C@@H]5CO[C@@](Cn6cncn6)(c6ccc(F)cc6F)C5)cc4)CC3)cc2)c1=O | 11.9 µM (active) | 6.68 µM (active) |  |  |
| CC[N+]1(C/C2=C/CCCCCC2)CCC(NC(=O)C2c3cc(Cl)ccc3Oc3ccc(Cl)cc32)CC1 (centres undefined) | 6.51 µM (active) | 3.66 µM (active) |  |  |
| Oc1cccc(C2NC(=S)Nc3cccc(F)c32)c1 (centres undefined) | 4.61 µM (active) | 2.91 µM (active) |  |  |
| O=C1CC[C@@H](C(=O)N2CSC[C@H]2C(=O)O)N1 | inactive | inactive |  |  |
| Cc1cc(=O)oc2cc(NC(=O)[C@H](CCC(=O)O)NC(=O)[C@H](CC(C)C)NC(=O)[C@H](CC(C)C)NC(=O)OCc3ccccc3)ccc12 | inactive | inactive |  |  |
| Cc1cc2ncc(C(=O)NCC(C)(C)NCC(=O)N3CCC[C@H]3C#N)cn2n1 | inactive | inactive |  |  |
| C[C@@H]1C/C=C/C=C\C=C\C=C\[C@H](O[C@@H]2O[C@H](C)[C@@H](O)[C@H](N)[C@@H]2O)C[C@@H]2O[C@](O)(C[C@@H](O)C[C@H]3O[C@@H]3/C=C/C(=O)O1)C[C@H](O)[C@H]2C(=O)O | inactive | inactive |  |  |

| Compound | Potency [1] | Potency [2] | viability (% of control) [1] | viability, % of control [2] |
| --- | --- | --- | --- | --- |
| CC1(C)C[C@@H]2[C@H](C1)[C@@]1(C)C[C@]13C(O)OC[C@]3(O)[C@H]2O (some centres undefined) | inactive | inactive |  |  |
| Nc1nonc1-c1nc2cnccc2n1C1CC1 | 2.06 µM (active) | 2.31 µM (active) |  |  |
| OC[C@H]1O[C@@H](OCCc2ccc(O)cc2)[C@H](O)[C@@H](O)[C@@H]1O | inactive | inactive |  |  |
| CC(C)=CCC/C(C)=C/CO[C@@H]1O[C@H](CO[C@@H]2O[C@@H](CO)[C@H](O)[C@H]2O)[C@@H](O)[C@H](O)[C@H]1O | inactive | inactive |  |  |
| CC1(C)CC2C(C1)C(C)(O)C13CC1(COC3=O)C2O (centres undefined) | inactive | inactive |  |  |
| Cc1ccccc1NC(=O)Nc1ccc(CC(=O)N(C)[C@@H](CC(C)C)C(=O)NCC[C@H](NC(=O)[C@@H]2CCCN2S(=O)(=O)c2cc(Cl)cc(Cl)c2)C(=O)O)cc1 | inactive | inactive |  |  |
| CC[C@H](C)[C@H](NC(=O)[C@H](Cc1ccc(O)cc1)NC(=O)[C@@H](N)C(C)C)C(=O)N[C@@H](Cc1cnc[nH]1)C(=O)N1CCC[C@H]1C(=O)N[C@@H](Cc1ccccc1)C(=O)O |  |  | 98.9% [at 4.97 µM] (inactive) | 102% [at 4.97 µM] (inactive) |
| CC1(C(=O)O)CC[C@]2(C(=O)OC3OC(CO)C(O)C(O)C3O)CC[C@]3(C)C(=CCC4[C@@]5(C)CC[C@H](OC6OCC(O)C(O)C6OC6OC(CO)C(O)C(O)C6O)C(C)(C)C5CC[C@]43C)C2C1 (some centres undefined) |  |  | 68.3% [at 9.25 µM] (inactive) | 78.9% [at 9.25 µM] (inactive) |
| COc1cc(O)cc(C)c1C(=O)O[C@H]1[C@@H](OC(C)=O)[C@H](n2ccc(=O)[nH]c2=O)O[C@@H]1CO | inactive | inactive |  |  |
| CC1(CCC(=O)O)C(=O)C=CC23CC4CC(OC4(C)C2O)C13 (centres undefined) | inactive | inactive |  |  |
| COc1cc(CCC2=NN=C(NC(=O)c3ccc(N4C[C@@H](C)N[C@@H](C)C4)cc3)C2)cc(OC)c1 | 0.461 µM (active) | 1.46 µM (active) |  |  |
| NCC(=O)O | inactive | inactive |  |  |
| CC1OC(O[C@H]2CC[C@@]3(C)C(CC[C@]4(C)C3CC=C3C5CC(C)(C)CC[C@]5(C(=O)OC5OC(CO)C(OC6OCC(OC7OCC(O)C(O)C7O)C(O)C6O)C(O)C5O)CC[C@]34C)C2(C)C)C(O)C(O)C1OC1OC(CO)C(O)C(OC2OC(CO)C(O)C(O)C2O)C1O (some centres undefined) |  |  | 54.2% [at 9.25 µM] (inactive) | 62.2% [at 9.25 µM] (inactive) |
| C=C1C(=O)O[C@@H]2/C=C(\CO)CC/C=C(\CO)[C@H](OC(C)=O)C(OC(=O)C(C)CC)C12 (some centres undefined) | 5.02 µM (active) | 2.24 µM (active) |  |  |
| CCC(C)/C=C(C)/C=C/C1=CC2=C(Cl)C(=O)C(C)(OC(C)=O)C(=O)C2=CN1CCCCC(N)C(=O)O (centres undefined) | inactive | inactive |  |  |
| C[C@@H]1C(=O)OC[C@H]2C(C(=O)O)=C[C@@H]3CC(C)(C)C[C@]312 | inactive | inactive |  |  |
| O=c1c2cccnc2n(-c2cccc([N+](=O)[O-])c2)c(=O)n1Cc1ccncc1 | inactive | inactive |  |  |
| Cc1ccc(NS(=O)(=O)c2cc3c(cc2N[C@H](C)CO)NC(=O)CC3)cc1C | 20.6 µM (active) | 14.6 µM (active) |  |  |
| CCC(C)CC(=O)OC1C(=O)C(CO)=CC(O)C1C(C)C (centres undefined) | 2.59 µM (active) | 2.59 µM (active) |  |  |
| Oc1ccc(/C=C/c2cc(O)cc(O)c2)cc1 | 16.6 µM (active) | 18.6 µM (active) |  |  |
| CCOC(=O)CCNc1cc(N2CCc3ccccc3CC2)nc(-c2cccnc2)n1 | inactive | 14.6 µM (active) |  |  |
| CC1CCC2(C(=O)OC3OC(COC4OC(CO)C(O)C(O)C4O)C(O)C(O)C3O)CCC3(C)C(=CCC4C5(C)CCC(O)C(C)(C(=O)O)C5CCC43C)C2C1(C)O (centres undefined) |  |  | 98.4% [at 9.25 µM] (inactive) | 98.8% [at 9.25 µM] (inactive) |
| CC(=O)OCC1=C[C@H](O)[C@@H]2C(C(=O)O)=CO[C@@H](O[C@@H]3O[C@H](CO)[C@@H](O)[C@H](O)[C@H]3O)[C@H]12 | inactive | inactive |  |  |
| CN=C(NC#N)NCCSCc1nc[nH]c1C | inactive | inactive |  |  |
| O=C(Nc1ccc(CN2CCOCC2)cc1)c1ccc(-c2cccc(Cl)c2)o1 | 8.2 µM (active) | 9.2 µM (active) |  |  |
| COc1ccc2[nH]c3c(c2c1)CCN[C@]31CS[C@@H]2c3c(OC(C)=O)c(C)c4c(c3[C@H](COC1=O)N1[C@@H]2[C@H]2c3c(cc(C)c(OC)c3O)C[C@@H]([C@@H]1O)N2C)OCO4 | 0.0015 µM (active) | 0.0011 µM (active) |  |  |
